# Measured potencies and affinities stand elsewhere.
# Experiments:
# Staphylococcus aureus = conditions: Concentration 32 ug.mL-1;; ASSAY_TEST Inhibition of Bacterial Growth; detection method Absorption (OD600); MEDIA CAMHB; plate type 384well; NBS; CORNING #3640; time 18 hr
# Escherichia coli = conditions: Concentration 32 ug.mL-1;; ASSAY_TEST Inhibition of Bacterial Growth; detection method Absorption (OD600); MEDIA CAMHB; plate type 384well; NBS; CORNING #3640; time 18 hr
Structure (SMILES),Inhibition (Staphylococcus aureus) [%],Inhibition (Escherichia coli) [%]
O=C(Cn1nc2c(=O)n(-c3ccc(Br)cc3)ccn2c1=O)Nc1cc(F)ccc1F,4.89,0.34
CCOc1ccc(-n2ccn3c(SCC(=O)Nc4cc(Cl)ccc4OC)nnc3c2=O)cc1,6.02,1.04
CCc1ccccc1Sc1nccn2c(=O)n(CC(=O)N3CCN(c4ccccc4F)CC3)nc12,-3.66,-8.54
Cc1cc2nn(CC(=O)Nc3cccc(C)c3C)c(=O)n2c(Nc2ccc(C)c(F)c2)n1,9.25,-3.18
COC(=O)c1ccc(NC(=O)Cn2nc3c(N4CCOCC4)nccn3c2=O)cc1,12.61,0.79
Cc1ccccc1Oc1nccn2c(=O)n(CC(=O)Nc3ccccc3C(F)(F)F)nc12,10.19,1.35
CCCN(C)c1nccn2c(=O)n(CC(=O)Nc3ccc(Br)cc3)nc12,8.04,-5.88
Cc1ccccc1Nc1cc(C)n2c(=O)n(CCOc3ccc(F)cc3)nc2n1,13.1,-3.45
CCc1ccc(N(Cc2ccccc2Cl)S(=O)(=O)c2cccn3c(C)nnc23)cc1,18.06,0.45
Cc1cccc(C)c1NC(=O)Cn1nc2c(Sc3cccc(F)c3)nccn2c1=O,9.75,-2.6
Cc1ccc(N(Cc2ccc(F)cc2)S(=O)(=O)c2ccc3nnc(C)n3c2)cc1,0.5,-5.57
CSc1cccc(NC(=O)Cn2nc3ccc(SC(C)(C)C)nn3c2=O)c1,-2.88,1.52
